Hits are enriched below; roughly 1.7% of the tested compounds scored in any of these assays.
TLR4 MyD88 comp – inhibitors of TLR4-MyD88 association in cells, primary screen, cell-based, HeLa CL3-4, BLA complementation, FRET ratio; Toll-like receptor 4 (Homo sapiens) + Myeloid differentiation primary response protein …; HeLa CL3-4 TLR4/MyD88 BLA complementation; inhibition, % at 8.4 µM; 200,000 tested, 0.18% active; in the data active = inhibition above about 25%;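 note: 0% = vehicle and 100% = reference inhibitor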
ABCB6 inh 2 – ABCB6 transporter inhibitors, primary screen, K562-ABCB6 cells, flow cytometry, MLPCN library; ATP-binding cassette sub-family B member 6 (Homo sapiens), Q9NP58; 360,000 tested, 0.19% active; fluorescence ratio to DMSO, % at 10 µM; K562-ABCB6 porphyrin accumulation, 1 h; stronger effect = lower value;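 active = fluorescence ratio to DMSO below 75%, the collection mean minus 3 SD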;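 note: signal is porphyrin accumulated inside mitochondria; 100% equals median channel fluorescence of DMSO control wells; lower ratio means ABCB6 inhibition with less porphyrin fluorescence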
NOD2 RIPK2 PPI – NOD2-RIPK2 binding disruptors in cells, primary screen, fluorescence, CHO cells, BLA complementation | Receptor-interacting serine/threonine-protein kinase 2 (Homo sapiens), O43353 | CCF4 ratio | inhibition, % at 4.98 µM | 360,000 tested, 0.38% active; in the data active = inhibition above about 21%;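 note: 0% = vehicle only and 100% = reference blocker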
TLR9-MyD88 block – inhibitors of TLR9-MyD88 association in cells, primary screen, cell-based, CHO, BLA complementation, fluorescence; Toll-like receptor 9 (Homo sapiens) + Myeloid differentiation primary response protein …; CCF4 FRET ratio; inhibition, % at 4.98 µM; 340,000 tested, 0.21% active; AID 504734, 2011;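 active = inhibition above the mean over all tested compounds plus 3 SD, cut at about 21% in these data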;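 note: 0% = DMSO only wells and 100% = clavulanate BLA inhibitor control wells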
Myeloid diff MLP – induction of myeloid progenitor differentiation, primary screen, cell-based, flow cytometry, MLPCN library | 360,000 tested, 1% active | ER-HoxA9 myeloid progenitors, lysozyme-GFP differentiation | calls only at 10 µM;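 active = normalized GFP-positive differentiation at or above the plate's own cutoff, the solvent-only control mean plus 3 SD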;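 note: cells exposed to compound for four days before flow analysis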
ABCB6 inh CP1 – ABCB6 transporter inhibitors, confirmation, K562-ABCB6 cells, flow cytometry, cherry pick 1. shares compounds with ABCB6 inh 2. K562-ABCB6 porphyrin accumulation, 1 h; stronger effect = lower value. ratio response (% of DMSO), % at 10 µM. 700 tested, under 10 active. AID 602430, 2012;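 active = repeat-averaged ratio response below 75% of DMSO, the collection mean minus 3 SD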;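 note: median porphyrin fluorescence at 575 nm with 488 nm excitation from mitochondria; lower ratio means less porphyrin signal so ABCB6 inhibition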
Starred values were filed as active, the others as inactive; i = inactive; . = no result given.

SMILES	TLR4 MyD88 comp	ABCB6 inh 2	NOD2 RIPK2 PPI	TLR9-MyD88 block	Myeloid diff MLP	ABCB6 inh CP1
O=C(COC(=O)c1ccc([N+](=O)[O-])o1)NC1CCCC1	.	103	-5	-12	i	.
CCCC(=O)Nc1ccc2c(c1)Cc1ccccc1-2	.	73*	-84	5	i	99
CC(CNC(=O)c1ccc(C#N)cc1)NC(=O)c1ccc(C#N)cc1 (centres undefined)	.	73*	-4	2	i	101
CC1(c2ccc(Cl)cc2)NC(=O)N(CC(=O)N2CCN(S(=O)(=O)c3ccccc3)CC2)C1=O (centres undefined)	.	98	-7	-4	i	.
COc1cc2ccccc2ccc1=NO	.	101	4	-4	i	.
Cc1ccc(C)c(OCc2ccc(C(=O)N3N=C(C(F)F)CC3(O)C(F)F)o2)c1 (centres undefined)	-2	63*	-4	1	i	95
O=C(NC1(C(F)(F)F)NC(=O)N(CC2CCCCC2)C1=O)c1ccco1 (centres undefined)	15	101	-14	1	i	.
COCCNC(=O)c1cc2nc(-c3ccccc3)cc(C)n2n1	-9	68*	-6	-6	i	99
O=C1N[C@@H](Cc2ccccc2)C(=O)N1CCN1CCOCC1	-11	48*	2	1	i	97
CCCN=Cc1sc2ccc(OCC)cc2c1O	-1	74*	-10	0	i	104
O=C(CS(=O)(=O)c1ccc(Cl)cc1)Nc1nccs1	.	98	4	-14	i	.
Cc1cc[n+]2cc(-c3cccc([N+](=O)[O-])c3)c(-c3cccc([N+](=O)[O-])c3)cc2c1	5	97	-5	-1	i	.
CC(=O)Nc1ccc(C(=O)NNC(=O)CCc2ccccc2)cc1	-5	99	-5	-2	i	.
O=C(COc1ccccc1)NS(=O)(=O)c1ccccc1	.	100	-3	-16	i	.
COC(=O)C(NC(=O)CCc1nnc2ccc(N3CCCCC3)nn12)C(C)C (centres undefined)	.	100	1	-7	i	100
Cc1nc2c(C#N)c(-c3ccc(Cl)cc3)ccn2n1	10	96	-1	-4	i	.
CCOc1ccc(OCc2ccc(C(=O)N3N=C(C(F)F)CC3(O)C(F)F)o2)cc1 (centres undefined)	3	66*	8	-5	i	98
COc1ccc(OC)c(Nc2ncnc3c2cnn3-c2ccccc2)c1	4	71*	11	2	i	101
O=C(Cn1cc(C(=O)c2ccco2)c2ccccc21)NC1CCCC1	6	96	-9	-6	i	.
COc1ccc(N2CCN(C(=O)c3cc(-c4ccc(F)cc4)[nH]c3C)CC2)cc1	.	71*	14	0	i	101
Cc1cc(C)cc(N(C(=O)c2csnn2)C(C(=O)NC2CCCC2)c2ccccn2)c1 (centres undefined)	.	96	-3	-4	i	.
CSc1ccc(NC(=O)c2cccnc2)cc1C#N	5	89	-7	12	i	.
CCCCn1cnc2c(cnn2-c2ccc(Cl)cc2)c1=O	-2	62*	-5	2	.	97
CCOC(=O)C1(C(=O)OCC)CCN(S(=O)(=O)c2ccccc2)CC1	.	101	-9	6	i	99
COc1ccc(S(=O)(=O)NC(=O)C2(C)CCN2C(=O)Cc2cccc3ccccc23)cc1 (centres undefined)	.	104	-21	.	i	99
SMILES	TLR4 MyD88 comp	ABCB6 inh 2	NOD2 RIPK2 PPI	TLR9-MyD88 block	Myeloid diff MLP	ABCB6 inh CP1
COc1ccc(N2CCN(c3ncccc3C#N)CC2)cc1	-4	74*	6	-3	i	101
Cn1c(CCNC(=O)c2ccccc2F)nnc1SCC(=O)Nc1nncs1	.	96	9	-6	i	.
Cc1coc2cc3oc(=O)c(CCC(=O)N4C[C@H]5C[C@@H](C4)c4cccc(=O)n4C5)c(C)c3cc12	.	98	-6	-7	i	.
COc1ccc(NC(=O)C2Cc3c(-c4cccc(C(N)=O)c4)ccnc3O2)cc1OC (centres undefined)	.	96	-3	.	i	98
CCOC(=O)C1CCN(S(=O)(=O)c2ccc(OCC(=O)OC)cc2)CC1	16	99	-5	-3	i	100
COc1ccc(C(=O)NCCCN2CCCC2=O)cc1S(=O)(=O)N1CCOCC1	.	98	-8	2	i	.
CCN(CC)CCNC(=O)CCc1nnc2ccc(N3CCC(C)CC3)nn12	.	99	1	7	i	103
CC1(C(=O)NS(=O)(=O)c2cccc(C#N)c2)CCN1C(=O)Cc1ccc(Cl)cc1Cl (centres undefined)	.	85	-9	.	i	.
O=C(NC1CCCC1)c1ccc(COCC(F)(F)C(F)F)o1	8	73*	-6	-3	i	99
CC(C)c1ccc(C(=O)OCC(=O)c2c(N)n(C)c(=O)n(C)c2=O)cc1	.	96	-5	0	i	.
NNc1nc(C(F)(F)F)nc2ccccc12	-16	101	-3	-12	i	.
COC(=O)C1C(=O)C2=C(CC1C)NC(C)=C(C(=O)OC(C)C)C2c1ccc(OC)c(O)c1 (centres undefined)	-7	73*	-9	0	i	101
Clc1cc(Sc2ccc(Br)cc2)nnc1-c1ccccc1	-2	74*	-5	-13	i	101
O=S(=O)(NCCc1csc(-c2cccnc2)n1)c1ccc(Cl)s1	13	90	-2	-1	i	.
Cc1cc(C)cc(NC(=O)c2cc3c(=O)n4ccccc4nc3s2)c1	.	91	-1	5	i	97
CCCS(=O)(=O)c1ncc(Cl)c(C(=O)Nc2ccc(S(=O)(=O)Nc3ncccn3)cc2)n1	.	103	-6	-7	i	104
CC(=O)NCC1CCCN(C(=O)c2ccc(OC3CCN(Cc4ccccn4)CC3)cc2)C1 (centres undefined)	.	98	-3	-5	i	.
